# “And” between values parts separate entries of the source, which are not always exact repeats. Equal values may be shown once. Inconclusive results are not listed. Entries that show only a call come without a potency. The source made the active and inactive calls. Unless noted, the call rests on the fitted dose curve.
# Key:
# [1] = Nuclear factor erythroid 2-related factor 2/antioxidant responsive element (Nrf2/ARE) small molecule agonists: qHTS cell viability counter screen in human keratinocytes (AID 1919968; active means well fitted curve in the direction sought with a large enough effect in the repeat runs; an effect the other way counts as inactive or inconclusive; further: nearly all actives have a fitted effect of over 55% in size)
# In short: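 CellTiter-Fluor fluorescence, read 1 h after reagent, gave viability in the same wells as the ARE-luciferase assay. KeratinoSens cells (1,500/well) had 23 h compound exposure at 37 C/5% CO2 following 5 h plating.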
# [2] = Nuclear factor erythroid 2-related factor 2/antioxidant responsive element (Nrf2/ARE) small molecule agonists: luciferase reporter gene qHTS assay in human keratinocytes (AID 1919969); further: nearly all actives have a fitted effect of over 35% in size; further: potency means the concentration at half of the fitted maximal effect
# [3] = molecular target: Gonadotropin-releasing hormone receptor (Homo sapiens) (UniProt P30968); test: Human gonadotropin-releasing hormone receptor (GnRHR) small molecule agonists, calcium flux assay in GnRHR-HEK293 cells (AID 1920063); further: nearly all actives have a fitted effect of over 35% in size
# In short: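 Agonist mode: compounds at 15 concentrations, in triplicate, went onto calcium dye-loaded GnRHR-HEK293 cells. Intracellular calcium was then followed as 480/540 nm fluorescence at 1 s intervals over 3 min.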
# [4] = molecular target: KiSS-1 receptor (Homo sapiens) (UniProt Q969F8); test: Human kisspeptin (KISS1R) small molecule agonists, calcium flux assay in KISS1R-HEK293 cells (AID 1920064; active means well fitted curve in the direction sought with a large enough effect in the repeat runs; an effect the other way counts as inactive or inconclusive)
# In short: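 Agonist mode: intracellular calcium rise tracked at 1 s intervals over 3 min (480/540 nm) immediately after compound addition to dye-loaded KISS1R-HEK293 stable cells. Each compound tested at 15 concentrations in triplicate.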
# [5] = G protein-coupled receptor (GPCR) small molecule agonists, calcium flux assay: HEK293 wild type cell line counter screen (AID 1920065)
# In short: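 Calcium flux counter screen: compound added in agonist mode at 15 concentrations in triplicate to dye-loaded parental HEK293 cells. Fluorescence (480/540) read kinetically for 3 min; ATP served as positive control.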
# [6] = p53 small molecule agonists, cell-based qHTS assay with human liver microsomes (AID 1963577);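 further: p53 response element beta-lactamase reporter cells with liver microsomes plus NADPH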
# In short: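 Steps: plate p53RE-bla cells, incubate 5 h at 37 C; add compound in DMSO; add microsomes (0.5 mg/mL final) and NADPH (0.5 mg/mL final); incubate 16 h at 37 C; add LiveBLAzer, 2 h RT; read fluorescence.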
# [7] = p53 small molecule agonists, cell-based qHTS assay with rat liver microsomes (AID 1963578)
# In short: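 Metabolic activation is supplied by rat liver microsomes with NADPH (each 0.5 mg/mL final). p53RE-bla cells incubate with compound 16 h at 37 C; reporter activity is measured by LiveBLAzer fluorescence.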
# [8] = p53 small molecule agonists, cell-based qHTS assay with human liver microsomes: qHTS cell viability counter screen (AID 1963579); further: nearly all actives have a fitted effect of over 45% in size
# In short: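 After the 460/530 nm beta-lactamase read, CellTiter-Glo was added to the same wells and luminescence measured after 30 min at room temperature, giving viability of p53RE-bla cells treated 16 h with compounds plus microsomes and NADPH.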
# [9] = p53 small molecule agonists, cell-based qHTS assay with rat liver microsomes: qHTS cell viability counter screen (AID 1963580); further: nearly all actives have a fitted effect of over 45% in size
# In short: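 After the beta-lactamase ratio was read, CellTiter-Glo was added to the same wells and luminescence measured at 30 min; cells had been treated 16 h at 37 C with compounds, rat liver microsomes and NADPH (0.5 mg/mL final each).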
# [10] = p53 small molecule agonists, cell-based qHTS assay: qHTS cell viability counter screen (AID 1963581); further: nearly all actives have a fitted effect of over 45% in size
# In short: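 Counter screen read by CellTiter-Glo luminescence (ATP content, 30 min at room temperature), run in the same wells as the beta-lactamase reporter read. HCT-116 p53RE-bla cells saw compounds for 16 h at 37 C.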
# [11] = p53 small molecule agonists, cell-based qHTS assay (AID 1963582; active means well fitted activation curve with a large enough effect in the signal ratio in the repeat runs, not every such curve was filed as active; the % refers to the signal ratio)
# In short: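 Read-out is beta-lactamase FRET fluorescence after 2 h at room temperature with LiveBLAzer B/G substrate. p53 response element-bla cells were treated 16 h at 37 C with compounds in DMSO, added 5 h after seeding.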
# [12] = molecular target: 5-hydroxytryptamine receptor 2A (Homo sapiens) (UniProt P28223); test: 5-hydroxytryptamine receptor 2A (HTR2A) small molecule antagonists, cell-based qHTS assay (AID 1963586); further: nearly all actives have a fitted effect of over 45% in size
# In short: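 CHO cells stably expressing human HTR2A were plated for 18 h at 37 C, then loaded with calcium dye for 1 h. Compounds were preincubated 5 min at room temperature before DOI (4 nM solution) was added. Kinetic fluorescence was read for 3 min.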
# [13] = molecular target: 5-hydroxytryptamine receptor 2A (Homo sapiens) (UniProt P28223); test: 5-hydroxytryptamine receptor 2A (HTR2A) small molecule agonists, cell-based qHTS assay (AID 1963587); further: nearly all actives have a fitted effect of over 30% in size
# In short: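 CHO cells stably expressing human HTR2A, plated 18 h, loaded with calcium dye 1 h at 37 C. Agonist mode: compounds added and intracellular calcium fluorescence recorded kinetically for 2 min at 1 sec intervals.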
# [14] = cAMP Responsive Elements (CRE) small molecule antagonists, cell-based qHTS assay (AID 1963591; active means well fitted inhibition curve with a large enough effect in the signal ratio in the repeat runs, not every such curve was filed as active; the % refers to the signal ratio)
# In short: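 Antagonist mode: compounds are added alongside the adenylyl cyclase activator NKH477 (0.25 uM final) to CRE-bla HEK293T cells for 3 h. LiveBLAzer FRET substrate, 2 h at room temperature, reports bla expression.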
# [15] = molecular target: Beta-2 adrenergic receptor (Homo sapiens) (UniProt P07550); test: Adrenergic beta2 receptor (ADRB2) small molecule antagonists, cell-based qHTS assay (AID 1963592); further: series mostly up to about 92 µM; nearly all actives have a fitted effect of over 50% in size
# In short: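 Assay format: CHO-ADRB2 cells, 18-20hr seeding at 37C/5% CO2, then compound plus 1nM isoproterenol agonist mix for 0.5hr RT. Homogeneous time-resolved fluorescence cAMP detection after 1hr, expressed as 665/615 nm ratio.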
# [16] = molecular target: Beta-2 adrenergic receptor (Homo sapiens) (UniProt P07550); test: Adrenergic beta2 receptor (ADRB2) small molecule agonists, cell-based qHTS assay (AID 1963593);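 further: CHO cells stably overexpressing human ADRB2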
# In short: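 CHO cells stably over-expressing ADRB2 were plated overnight at 37C, then dosed with compounds plus a stimulation mix containing 100uM IBMX and 25uM Ro-20-1724 for 0.5hr at room temperature. cAMP was measured by HTRF competition, 1hr.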
# [17] = molecular target: D(2) dopamine receptor (Homo sapiens) (UniProt P14416); test: Dopamine D2 receptor (DRD2) small molecule agonists, cell-based qHTS assay (AID 1963594); further: nearly all actives have a fitted effect of over 35% in size
# In short: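 HEK293 cells stably expressing human DRD2, pre-treated with PDE inhibitor Ro20-1724 (0.1 mM final) and compound 10 min at room temperature, then stimulated with NKH477 (200nM […]) for 30 min. cAMP read by HTRF (665/620 nm).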
# [18] = molecular target: D(2) dopamine receptor (Homo sapiens) (UniProt P14416); test: Dopamine D2 receptor (DRD2) small molecule antagonists, cell-based qHTS assay (AID 1963595; active means well fitted inhibition curve with a large enough effect in the signal ratio in the repeat runs, with a control signal flat; the % refers to the signal ratio)
# In short: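 HEK293 cells stably expressing DRD2, preincubated with 0.1 mM Ro20-1724 and compounds 10 min, were stimulated with 200 nM NKH477 plus 12 nM quinpirole for 30 min at room temperature; cAMP measured by HTRF (665/620 nm).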
# [19] = cAMP Responsive Elements (CRE) small molecule agonists, cell-based qHTS assay (AID 1963590)
# In short: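 Agonist mode: compound added to CRE-bla HEK 293T cells (2,000/well, 18 h after plating) for 3 h at 37 C/5% CO2. Reporter activity detected via FRET beta-lactamase substrate, 2 h room-temperature loading.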
# [20] = molecular target: Muscarinic acetylcholine receptor M1 (Homo sapiens) (UniProt P11229); test: Cholinergic receptor muscarinic 1 (CHRM1) small molecule agonists, cell-based qHTS assay (AID 1963589); further: nearly all actives have a fitted effect of over 35% in size
# In short: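 Agonist-mode calcium-flux screen: compounds at 15 concentrations, three independent runs, were pin-transferred onto dye-loaded human CHRM1-CHO cells. Fluorescence was then recorded kinetically every second over minutes.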
# Chain of 5-hydroxytryptamine receptor 2A (Homo sapiens) (P28223 whole entry, looked up): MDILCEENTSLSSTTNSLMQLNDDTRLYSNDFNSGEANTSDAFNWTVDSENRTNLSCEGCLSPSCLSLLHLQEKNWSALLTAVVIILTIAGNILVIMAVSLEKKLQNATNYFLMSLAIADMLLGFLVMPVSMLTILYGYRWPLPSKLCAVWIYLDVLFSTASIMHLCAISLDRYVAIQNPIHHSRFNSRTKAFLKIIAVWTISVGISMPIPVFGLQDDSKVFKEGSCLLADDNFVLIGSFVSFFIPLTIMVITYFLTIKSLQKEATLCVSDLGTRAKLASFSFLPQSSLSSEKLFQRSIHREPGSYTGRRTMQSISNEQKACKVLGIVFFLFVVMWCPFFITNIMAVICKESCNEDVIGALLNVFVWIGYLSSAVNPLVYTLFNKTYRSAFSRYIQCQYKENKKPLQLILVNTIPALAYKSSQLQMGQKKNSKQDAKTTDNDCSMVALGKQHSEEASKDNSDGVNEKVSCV
# Chain of Muscarinic acetylcholine receptor M1 (Homo sapiens) (P11229 whole entry, looked up): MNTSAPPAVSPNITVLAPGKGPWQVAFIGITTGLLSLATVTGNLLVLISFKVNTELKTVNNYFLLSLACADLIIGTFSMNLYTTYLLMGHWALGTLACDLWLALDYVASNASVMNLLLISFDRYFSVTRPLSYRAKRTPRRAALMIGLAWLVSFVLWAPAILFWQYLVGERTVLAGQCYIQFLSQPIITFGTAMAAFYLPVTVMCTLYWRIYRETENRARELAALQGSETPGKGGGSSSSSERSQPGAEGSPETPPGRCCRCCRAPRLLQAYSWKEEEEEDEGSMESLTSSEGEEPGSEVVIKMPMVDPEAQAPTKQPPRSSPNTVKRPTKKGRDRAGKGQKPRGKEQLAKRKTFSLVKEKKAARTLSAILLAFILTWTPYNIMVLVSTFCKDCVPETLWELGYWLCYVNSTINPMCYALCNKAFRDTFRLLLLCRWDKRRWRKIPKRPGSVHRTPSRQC
# Chain of D(2) dopamine receptor (Homo sapiens) (P14416 whole entry, looked up): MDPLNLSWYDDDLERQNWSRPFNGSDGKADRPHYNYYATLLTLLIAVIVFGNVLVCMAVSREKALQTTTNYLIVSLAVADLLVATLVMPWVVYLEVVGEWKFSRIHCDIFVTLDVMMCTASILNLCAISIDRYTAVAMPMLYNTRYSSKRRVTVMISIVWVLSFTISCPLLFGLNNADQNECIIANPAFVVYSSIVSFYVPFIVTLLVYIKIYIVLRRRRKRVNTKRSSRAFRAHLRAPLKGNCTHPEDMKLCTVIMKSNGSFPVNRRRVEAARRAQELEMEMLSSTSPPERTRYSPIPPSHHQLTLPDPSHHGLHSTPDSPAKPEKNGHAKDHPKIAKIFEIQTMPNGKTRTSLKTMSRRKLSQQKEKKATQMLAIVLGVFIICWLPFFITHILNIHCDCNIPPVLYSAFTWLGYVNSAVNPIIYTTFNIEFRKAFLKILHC
# Chain of Gonadotropin-releasing hormone receptor (Homo sapiens) (P30968 whole entry, looked up): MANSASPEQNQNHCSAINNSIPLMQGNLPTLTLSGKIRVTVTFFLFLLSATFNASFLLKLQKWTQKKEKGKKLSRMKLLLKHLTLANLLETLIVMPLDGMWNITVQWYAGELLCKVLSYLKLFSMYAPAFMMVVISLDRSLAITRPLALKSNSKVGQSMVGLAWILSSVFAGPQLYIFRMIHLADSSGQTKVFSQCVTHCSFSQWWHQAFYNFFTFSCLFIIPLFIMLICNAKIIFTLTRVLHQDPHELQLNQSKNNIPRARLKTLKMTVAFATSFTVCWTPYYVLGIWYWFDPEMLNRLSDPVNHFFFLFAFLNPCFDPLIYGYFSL
# Chain of Beta-2 adrenergic receptor (Homo sapiens) (P07550 whole entry, looked up): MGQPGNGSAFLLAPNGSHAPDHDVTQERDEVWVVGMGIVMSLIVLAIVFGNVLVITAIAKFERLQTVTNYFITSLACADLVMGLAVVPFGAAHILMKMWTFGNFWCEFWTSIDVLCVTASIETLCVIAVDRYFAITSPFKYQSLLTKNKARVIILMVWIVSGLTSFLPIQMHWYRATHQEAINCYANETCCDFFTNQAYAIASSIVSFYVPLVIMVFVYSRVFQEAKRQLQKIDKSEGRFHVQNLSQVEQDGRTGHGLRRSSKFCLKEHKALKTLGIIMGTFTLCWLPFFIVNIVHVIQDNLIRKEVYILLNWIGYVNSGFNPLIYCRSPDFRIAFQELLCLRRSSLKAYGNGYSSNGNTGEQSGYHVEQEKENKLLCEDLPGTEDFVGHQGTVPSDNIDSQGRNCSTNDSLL
# Chain of KiSS-1 receptor (Homo sapiens) (Q969F8 whole entry, looked up): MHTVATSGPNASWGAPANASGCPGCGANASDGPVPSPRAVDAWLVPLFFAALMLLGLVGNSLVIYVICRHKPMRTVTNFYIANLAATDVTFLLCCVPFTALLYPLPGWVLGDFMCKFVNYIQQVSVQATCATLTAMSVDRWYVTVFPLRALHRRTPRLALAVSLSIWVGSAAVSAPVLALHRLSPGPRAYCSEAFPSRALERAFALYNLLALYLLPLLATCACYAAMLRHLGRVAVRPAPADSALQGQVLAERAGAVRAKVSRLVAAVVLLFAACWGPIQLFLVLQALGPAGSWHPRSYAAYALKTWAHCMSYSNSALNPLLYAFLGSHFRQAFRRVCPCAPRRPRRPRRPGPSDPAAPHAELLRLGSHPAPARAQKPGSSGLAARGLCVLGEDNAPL
SMILES,Potency [1],Potency [2],Potency [3],Potency [4],Potency [5],Potency [6],Potency [7],Potency [8],Potency [9],Potency [10],Potency [11],Potency [12],Potency [13],Potency [14],Potency [15],Potency [16],Potency [17],Potency [18],Potency [19],Potency [20]
CC(=O)Nc1ccc2c(c1)Cc1cc(NC(C)=O)ccc1-2,inactive,inactive,inactive,inactive,inactive,inactive,inactive,inactive,inactive,inactive,inactive,inactive,inactive,inactive,inactive,inactive,inactive,inactive,–,–
[O-]/[N+](=N\O)c1ccccc1,inactive,68 µM (active) and 34.4 µM (active),inactive,inactive,inactive,inactive,inactive,inactive,inactive,inactive,inactive,inactive,inactive,inactive,inactive,–,inactive,inactive,inactive,–
CCOCC(=O)O,inactive,inactive,inactive,inactive,inactive,inactive,inactive,inactive,inactive,inactive,inactive,inactive,inactive,inactive,inactive,inactive,inactive,inactive,inactive,inactive
CCCCC/C(C=O)=C\c1ccccc1,inactive,inactive,inactive,inactive,inactive,inactive,inactive,inactive,inactive,inactive,inactive,inactive,–,inactive,inactive,inactive,inactive,inactive,inactive,inactive
O=C1CCCCCCCCCCCN1,inactive,inactive,inactive,inactive,inactive,inactive,inactive,inactive,inactive,inactive,inactive,–,inactive,inactive,inactive,inactive,inactive,inactive,inactive,inactive
C=CC[N+](C)(C)CC=C,inactive,inactive,inactive,inactive,inactive,inactive,inactive,inactive,inactive,inactive,inactive,inactive,inactive,inactive,inactive,inactive,inactive,inactive,inactive,inactive
COc1ccccc1[N+](=O)[O-],inactive,inactive,inactive,inactive,inactive,inactive,inactive,inactive,inactive,inactive,inactive,inactive,–,inactive,inactive,inactive,inactive,inactive,inactive,inactive
